# Screens as filed in PubChem.
# HPGD inh: qHTS Assay for Inhibitors of HPGD (15-Hydroxyprostaglandin Dehydrogenase) | 15-hydroxyprostaglandin dehydrogenase [NAD(+)] (Homo sapiens), P15428 | purified HPGD, NADH fluorescence kinetic, PGE2 substrate | Potency, µM, without a hit: at the highest dose activity change, negative = inhibition, hits mostly inhibitors | 150,000 tested, 4.3% active | AID 894, 2007; active = well fitted inhibition curve with a large enough effect, not every such curve was filed as active; inconclusive = small, poorly fitted or top-dose-only effect, or another doubt; inactive = no such curve, though single readings can be large or run the other way; note: potency is the fitted concentration of half-maximal effect; % is set by controls: 0 for no effect and ±100 for the full control effect
#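 20 nM HPGD preincubated 15 min at room temperature with compound in 50 mM Tris-HCl pH 8, 0.01% Tween 20. Started with 1 mM NAD+ and 30 uM prostaglandin E2; NADH fluorescence (360/450 nm) read 5 times over 30-s intervals, last minus first.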
# ALDH1A1 block: qHTS Assay for Inhibitors of Aldehyde Dehydrogenase 1 (ALDH1A1); Aldehyde dehydrogenase 1A1 (Homo sapiens), P00352; Purified ALDH1A1, NADH fluorescence, propionaldehyde substrate; 220,000 tested, 7.3% active; AID 1030, 2008; Potency, µM (top dose mostly 75.3 µM), for inactives: at the top dose activity, negative = inhibition, usual class: inhibitors; active = well fitted inhibition curve with a large enough effect, not every such curve was filed as active; inconclusive = small, poorly fitted or top-dose-only effect, or another doubt; inactive = no such curve, though single readings can be large or run the other way;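 note: potency is the fitted concentration of half-maximal effect; plate controls were no enzyme wells and a reference inhibitor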
# PNC inhibitor: High Content Assay for Compounds that inhibit the Assembly of the Perinucleolar Compartment | PC3M PTB-GFP, PNC prevalence imaging, 16 h; stronger effect = lower value | activity change (PNC), negative = inhibition, % at 10 µM | 140,000 tested, 3.1% active | AID 2417, 2010;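 active = readout at or below -70, meaning at least 70% loss of cells showing the perinucleolar compartment, a nuclear body marking cancer cells; inconclusive = readout between -30 and a set limit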;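 note: plate controls were DMSO wells for no effect and camptothecin positive control wells for full effect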
#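 Read-out is percentage of cells bearing a perinucleolar compartment, from automated 20x imaging of fixed, Hoechst-stained PC3M PTB-GFP cells. Cells were seeded 4 h, then exposed 16 h to compound (23 nl of library stock) in duplicate plates.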
# HTT aggregate: qHTS Multiplex Assay to Identify Dual Action Probes in a Cell Model of Huntington: Aggregate Formation (GFP) | Potency, µM (highest dose often 46.1 µM), for the others: at the highest dose activity change, negative = inhibition, most hits filed as inhibitors | 220,000 tested, 1.1% active | PC12 HttQ103-GFP aggregates, Acumen cytometry, 40 h; note: potency is the fitted concentration of half-maximal effect; % is set by controls: 0 for no effect and ±100 for the full control effect; nearly all actives have a fitted effect of over 60% in size
#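 Aggregate formation scored by laser-scanning cytometer (488 excitation, 500–530 emission) in lysed PC12 cells expressing Q103-GFP after 100 nM tebufenozide induction; library tested in dose series, with ATPLite reagent added in the multiplex.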
# CBFb RUNX1 block: qHTS Assay for Compounds Blocking the Interaction Between CBF-beta and RUNX1 for the Treatment of Acute Myeloid Leukemia | AlphaScreen CBFb-His/RUNX1-biotin binding, biochemical | 230,000 tested, under 10 active | Potency, µM (top dose mostly 59.8 µM), without a hit: at the top dose activity, negative = inhibition, hits mostly inhibitors | Runt-related transcription factor 1 (Homo sapiens) + Core-binding factor subunit beta …; note: % of control where 0% means no effect
# Target sequence (Q01196 whole entry, looked up): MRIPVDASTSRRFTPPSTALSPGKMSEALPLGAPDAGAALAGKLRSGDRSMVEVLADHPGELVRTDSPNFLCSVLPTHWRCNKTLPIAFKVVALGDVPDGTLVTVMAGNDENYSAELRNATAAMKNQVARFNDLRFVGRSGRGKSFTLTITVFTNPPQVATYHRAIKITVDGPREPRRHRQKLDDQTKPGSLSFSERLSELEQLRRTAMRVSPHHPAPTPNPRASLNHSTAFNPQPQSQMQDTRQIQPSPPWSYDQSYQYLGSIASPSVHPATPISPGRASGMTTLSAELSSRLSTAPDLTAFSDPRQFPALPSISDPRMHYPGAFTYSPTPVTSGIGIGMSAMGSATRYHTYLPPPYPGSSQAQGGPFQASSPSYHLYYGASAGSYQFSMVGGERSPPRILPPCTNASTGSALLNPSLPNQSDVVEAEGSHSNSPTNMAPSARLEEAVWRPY
# Target sequence (Q13951 whole entry, looked up): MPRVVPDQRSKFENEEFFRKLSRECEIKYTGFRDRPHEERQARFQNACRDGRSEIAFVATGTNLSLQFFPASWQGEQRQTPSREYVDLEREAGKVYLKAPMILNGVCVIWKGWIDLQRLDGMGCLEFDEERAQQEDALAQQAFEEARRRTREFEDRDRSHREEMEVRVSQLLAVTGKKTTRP
#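 CBF-beta (His) and RUNX1 (biotin), 30 nM each; 20 min preassociation; + compound, 15 min; + beads 50 ng each (Ni, streptavidin), 90 min; RT; AlphaScreen read.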
# HTT cytoprotect: qHTS Multiplex Assay to Identify Dual Action Probes in a Cell Model of Huntington: Cytoprotection (ATP) | PC12 HTT-Q103 induced, cytoprotection, ATP luminescence, 40 h | Potency, µM (titrated, usually from 56.4 µM), inactives show cytoprotection (ATP increase), usual class: activators | 230,000 tested, 0.14% active; note: potency is the fitted concentration of half-maximal effect; % of control where 0% means no effect; nearly all actives have a fitted effect of over 45% in size
#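 Stable PC12 Q103-GFP cells in serum-supplemented, phenol red-free DMEM; induction by tebufenozide at 100 nM final; compound dose series; cell viability quantified luminescently from ATP.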
# The depositor's hits bear a star; ? = inconclusive; . = no result shown; ! = not confirmed by another sample; [ ] = another dose, or the depositor's remark. Only some compounds are listed: those with a hit (about 11% of all), similar ones and a draw of the others. Unless noted, calls come from the whole dose curve; as a rule, active = well fitted curve in the direction sought with a large enough effect; inconclusive = small, poorly fitted or top-dose-only effect, or another doubt; inactive = no such curve, though single readings can be large; an effect the other way counts as inactive or inconclusive.
SMILES,HPGD inh,ALDH1A1 block,PNC inhibitor,HTT aggregate,CBFb RUNX1 block,HTT cytoprotect
O=C(c1cc2ncc(Br)cn2n1)N1CCN(C(=O)c2ccco2)CC1,-23%,25µM*,-15,-1%,-3%,12%
O=C(N/N=C/c1ccc([N+](=O)[O-])s1)c1ccccc1Br,-21%,?,51,?,-8%,-74%
O=[N+]([O-])c1ccc(Cc2nnc(-c3ccccc3Cl)o2)cc1,.,-5%,.,-10%,-1%,-178%
CCOC(=O)C1=C(C)NC(=S)NC1/C=C/c1ccccc1 (centres undefined),-14%,0%,-100*,-7%,-7%,8%[10 µM]
COc1cccc(N2CCN(C(=O)c3ccc(CSc4nc5ccncc5[nH]4)cc3)CC2)c1,-6%,22µM*,19,-3%,1%[2.36 µM],.
O=C(CN1CCCC1)Nc1ccc(Oc2ccc(NC(=O)CN3CCCC3)cc2)cc1,25µM*,-15%,2,1%,-1%,-48%[10 µM]
Nc1ccc(S(=O)(=O)Nc2ccccc2)cc1,.,.,.,16%,.,?
Cc1cc(C)n(CCc2nc(-c3ccc(C(C)(C)C)cc3)cs2)n1,.,?,25,-23%,-2%,-11%[10 µM]
CCOC(=O)CSc1nc2cc(C(=O)OC)ccc2c(=O)n1CCN1CCOCC1,-6%,?,?,-7%,5%,-33%
Cc1cc(C)cc(-n2c(C)cc(C(=S)N3CCOCC3)c2C)c1,4µM*,-11%,16,3%,12%,14%[1.9 µM]
CCn1c(SCC(=O)N2CCCc3ccccc32)nnc1-c1ccoc1C,-13%,-5%,-100*,3%,-7%,-2%[10 µM]
CCc1c(C)nc2ncnn2c1Nc1ccc(C#N)c(Cl)c1,-12%,-9%,-13,13µM*,5%,-3%
Cc1c(NC(=O)Nc2ccc(Cl)c(Cl)c2)c(=O)n(-c2ccccc2)n1C,-10%,0%,?,-22%,6%,4%
Cn1c(=O)c2c(ncn2CCO)n(C)c1=O,-13%,4%,.,4%,-2%,2.5µM*!
Cc1c(NS(=O)(=O)c2ccc3nc(COc4ccccc4Cl)[nH]c3c2)c(=O)n(-c2ccccc2)n1C,.,3%,.,4%,4%,-55%
COC(=O)[C@H]1[C@H](C(=O)OC)[C@@H](C(=O)OC)N(c2ccc(OC)cc2)[C@@H]1C(=O)OC,2%,4%,12,-5%,2%,.
Cn1c(=O)cc(SCC(=O)N2CCCC2)c2ccccc21,16µM*,?,-89*,-21%,0%,-23%
O=C(NCc1n[nH]c(=S)n1-c1ccccc1)c1ccc(S(=O)(=O)N2CCOCC2)cc1,-15%,18µM*,?,5%,3%,13%
O=C(O)C1C2C=CC(O2)C1C(=O)NCc1ccc(Cl)cc1 (centres undefined),6%,3%,-131*,-10%,8%,-27%[0.074 µM]
O=C(c1ccccc1)c1ccc(C(=O)N2CCOCC2)cc1,7.9µM*,-4%,-29,-2%,3%,-9%[10 µM]
Cc1ccc(S(=O)(=O)N2CCN(c3nc(C)nc4sc5c(c34)CCC(C)C5)CC2)cc1 (centres undefined),-9%,16%,-23,0%,1%,-3%
O=C(O)CCC(=O)Nc1ccc(S(=O)(=O)N2CCCC2)cc1,3%,-4%,?,-16%,12%,8%
CCN(CC)C(=O)c1sc(NC(=O)c2ccncc2)c(C(=O)OC)c1C,22µM*,14µM*,?,-4%,7%,-16%[10 µM]
Nc1ccc([N+](=O)[O-])c(N)c1,-11%,-6%,.,.,-6%[21.7 µM],?
CCc1ccc(C(=O)/C=C2\Sc3ccccc3NC2=O)cc1,-14%,?,20,14%,0%,-12%[10 µM]
SMILES,HPGD inh,ALDH1A1 block,PNC inhibitor,HTT aggregate,CBFb RUNX1 block,HTT cytoprotect
CCn1c(CSc2ncccn2)nnc1SCC(=O)N1CCc2ccccc21,-14%,20µM*,?,-9%,0%,6%[10 µM]
CC(=O)Nc1ccc(S(=O)(=O)N(C2=NCC(C)S2)c2ccccc2)cc1 (centres undefined),-16%,13µM*,280,-2%,-7%,-21%[0.074 µM]
CCCCNC(=O)c1ccccc1Cl,8.9µM*,15%,-22,-2%[9.22 µM],-3%,-9%
Cc1cc(C)nc(NC(=O)CSc2ccccn2)n1,2%,10µM*,-11,-8%,-14%,-7%[1.9 µM]
CC1=NN(c2ccccc2)C(=O)/C1=C\c1cc(C)n(-c2ccccc2)c1C,-24%,?,?,-5%,?,-9%[10 µM]
Cc1cc(NC(=O)NC(C)(C(F)(F)F)C(F)(F)F)no1,.,.,.,1%[9.22 µM],7%,6%[10 µM]
CC1N(O)C(c2ccc(Cl)cc2Cl)N(O)C1(C)C (centres undefined),-3%,14µM*,16,19%,0%,-19%
COC(=O)C1=C(C)NC(=S)NC1/C=C/c1ccccc1 (centres undefined),.,1.1µM*,.,9%,-1%,.
Cn1c(=O)c2[nH]c(SCc3ccccn3)nc2n(C)c1=S,-4%,-3%[13.5 µM],.,9%[9.22 µM],6%,-11%[10 µM]
Cc1nn2c3ccccc3n(CCN3CCCCC3)c2nc1=O,-12%,?,20,-5%,-3%,-8%[10 µM]
CC(C)(C)NS(=O)(=O)c1ccc(OCC(=O)NCCC2=CCCCC2)cc1,2%,-3%,?,21%[9.22 µM],12%,8%
O=C(O)CC1(CC(=O)Nc2ccc3c(c2)C(=O)OC3)CCCCC1,.,.,.,-2%[9.22 µM],-2%,28%[10 µM]
O=C(NS(=O)(=O)c1ccccc1)c1ccccc1F,?,4%,-122*,-4%,16%,-16%[10 µM]
O=C(NNC(=O)C1CCN(S(=O)(=O)c2ccc(Cl)cc2)CC1)c1ccc(S(=O)(=O)N2CCCCC2)cc1,-8%,3%,-1,25µM*,4%,10%[10 µM]
O=C(O)C1CC(=O)N(CCC23CC4CC(CC(C4)C2)C3)C(=Nc2ccccc2)S1 (centres undefined),-16%,?,.,.,.,.
O=C(CSc1ccc(Cl)cc1)N1CCN(c2ccc([N+](=O)[O-])cc2Cl)CC1,-6%,20µM*,12,?,-26%,-22%
N#CCCn1c(=O)c(CCc2ccccc2)nc2cnc(N3CCOCC3)nc21,?,?,.,.,.,1%
CCCC(=O)c1ccc(N2CCN(C(=O)c3ccccc3Br)CC2)c(F)c1,-14%,16µM*,28,?,4%,-3%
